An excerpt weighted towards active compounds, which were near 5.7% of everything screened.
BAZ2B inh: inhibitors of human BAZ2B bromodomain. AID 504333. hit rate 4.4% among 360,000. Potency, µM (series often up to 114 µM), inactives show top-dose activity change, negative = inhibition, hits mostly inhibitors. AlphaScreen BAZ2B-H3K14Ac peptide displacement; further: potency means the concentration at half of the fitted maximal effect; on the % scale 0 is the no-effect control and ±100 the full control effect; nearly all actives have a fitted effect of over 60% in size
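BAZ2B 50 nM plus b-H3(5-23)K14Ac 50 nM, PBS pH 7.4/0.01% Tween-20, 30 min RT; compound added (max 110 uM), 30 min RT; streptavidin donor/Ni-chelate acceptor beads 10 ug/mL final, 20 min dark; AlphaScreen read.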
PI5P4K alpha inh: blocks human PI5P4K alpha kinase activity; PI5P4Kalpha enzyme, ADP-Glo luminescence, 60 min; hits give low values; max response, %; hit rate 1.2% among 330,000; active means max response of -50% or lower; inconclusive means between -30% and -50%; inactive means -30% or higher; further: value at the top dose of about 77 µM; on the % scale 0 is the no-effect control and ±100 the full control effect
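Compounds were pin-transferred onto PI5P4Kalpha and substrate in HEPES pH 7.4 buffer with EGTA, CHAPS and 5% DMSO. ATP (5 microM final) started the reaction, which ran 60 minutes at room temperature before ADP-Glo detection.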
KDM4E inh: JMJD2E (human) inhibition. B2RXH2. JMJD2E catalytic domain, FDH-coupled NADH fluorescence (FDH is formaldehyde dehydrogenase). Potency, µM (series often up to 57.1 µM), inactives show top-dose activity change, negative = inhibition, most hits filed as inhibitors. hit rate 1.6% among 230,000. AID 2147; active means well fitted inhibition curve with a large enough effect, not every such curve was filed as active; inconclusive means small, poorly fitted or top-dose-only effect, or another doubt; inactive means no such curve, though single readings can be large or run the other way;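 further: potency means the concentration at half of the fitted maximal effect; 0% = wells with enzyme and -100% = buffer wells without enzyme; nearly all actives have a fitted effect of over 50% in size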
Target sequence (B2RXH2 1-337 limits assumed): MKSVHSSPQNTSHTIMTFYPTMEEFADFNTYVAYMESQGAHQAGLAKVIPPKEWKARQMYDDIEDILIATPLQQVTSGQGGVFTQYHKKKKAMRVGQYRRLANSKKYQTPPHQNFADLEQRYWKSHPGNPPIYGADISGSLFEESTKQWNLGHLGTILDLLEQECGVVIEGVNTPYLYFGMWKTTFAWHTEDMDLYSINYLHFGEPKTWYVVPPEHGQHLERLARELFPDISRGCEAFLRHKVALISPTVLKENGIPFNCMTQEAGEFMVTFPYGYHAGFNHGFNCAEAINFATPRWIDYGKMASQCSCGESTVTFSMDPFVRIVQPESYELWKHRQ
L3MBTL1 inh: blocks human L3MBTL1; Q9Y468; AlphaScreen L3MBTL1–H3K9me1 peptide binding; Potency, µM (doses to about 57.1 µM), inactives show at the highest dose activity, negative = inhibition, hits mostly inhibitors; hit rate 0.66% among 230,000; further: potency means the concentration at half of the fitted maximal effect; on the % scale 0 is the no-effect control and ±100 the full control effect; nearly all actives have a fitted effect of over 60% in size
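AlphaScreen proximity signal between nickel-chelate acceptor and streptavidin donor beads (final 10 ug/mL) reports binding of 50 nM L3MBTL1 to 75 nM biotin-H3 K9me1 peptide; complex incubated with compounds 30 min at room temperature; cefsulodin titration as control.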
JMJD2A Tudor: JMJD2A Tudor domain (human) inhibition | O75164 | AlphaScreen JMJD2A-Tudor / H3K4me3 peptide binding | Potency, µM (series often up to 114 µM), for the others: at the top dose activity change, negative = inhibition, actives largely listed as inhibitors | hit rate 4.4% among 390,000 | AID 504339; further: potency means the concentration at half of the fitted maximal effect; on the % scale 0 is the no-effect control and ±100 the full control effect; nearly all actives have a fitted effect of over 50% in size
HP1b binding inh: HP1-beta chromodomain-methylated histone interaction inhibition | P83916 | AlphaScreen HP1-beta / biotin-H3K9me3 peptide binding | Potency, µM (doses to about 114 µM), inactives show top-dose activity change, negative = inhibition, usual class: inhibitors | hit rate 0.56% among 390,000; further: potency means the concentration at half of the fitted maximal effect; nearly all actives have a fitted effect of over 70% in size
Target sequence (P83916 whole entry, looked up): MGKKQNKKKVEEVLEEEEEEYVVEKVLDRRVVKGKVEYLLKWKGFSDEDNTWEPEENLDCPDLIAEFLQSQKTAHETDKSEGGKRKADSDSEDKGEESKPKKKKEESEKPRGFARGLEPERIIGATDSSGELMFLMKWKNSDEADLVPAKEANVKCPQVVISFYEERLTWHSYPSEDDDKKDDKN
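AlphaScreen: HP1-beta (50 nM) preformed 30 min with biotin-H3(1-18)K9me3 peptide (50 nM) in PBS pH 7.4, 0.01% Tween-20. Compound added for 30 min at RT, then streptavidin donor/nickel chelate acceptor beads (10 ug/mL) for 30 min.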
Active calls of the source: *; ? = inconclusive; · = no result given; ! = repeats disagree; [ ] = another dose, or the depositor's remark. Unless noted, the call rests on the fitted dose curve; in most records, active means well fitted inhibition curve with a large enough effect; inconclusive means small, poorly fitted or top-dose-only effect; inactive means no such curve, though single readings can be large or run the other way.

SMILES	BAZ2B inh	PI5P4K alpha inh	KDM4E inh	L3MBTL1 inh	JMJD2A Tudor	HP1b binding inh
O=C(CC1NCCNC1=O)Nc1cccc(F)c1 (stereo unspecified)	-5.9%	·	·	·	-1.9%	57.1%
C=CCn1c(SCC(=O)NC(=O)Cc2ccccc2)nnc1-c1ccccc1F	·	-0.7	·	2.6%	-20.7%	5.6%[57 µM]
O=S(=O)(Nc1nc2ccccc2nc1Nc1ccc2c(c1)OCCO2)c1cccs1	50.1µM*	·	22.4µM*	-25.4%	?	-12.5%
Cc1c(NC(=O)c2ncn[nH]2)cccc1-c1nc2ccccc2s1	25.1µM*	-10.1	-14.4%	-21.2%	?	-29.4%
COc1cc(C)c(CN2CCN(c3ncccn3)CC2)cc1C	·	1.8	·	·	50.1µM*	?
OCC[C@@H]1C[C@H](O)[C@@H](O)[C@]2(OCc3ccc4ccccc4c32)O1	·	1.5	·	·	·	·
COc1ccc(C(C[N+](=O)[O-])c2c(-c3ccccc3)cc3ccccn23)c(OC)c1 (stereo unspecified)	79.4µM*	1.9	-6.0%	·	?	0.0%
O=[S+]([O-])(c1ccc2nsnc2c1)N1CCN([S+](=O)([O-])c2c(F)cccc2F)CC1	·	·	·	·	-12.3%	·
CCOC(=O)c1cccc(NC(=O)c2sc3nc[nH]c(=O)c3c2C)c1	0.9%	·	·	·	-11.9%	21.8%[57 µM]
O=C(Nc1sc2c(c1C(=O)O)CCC2)c1ccccc1	79.4µM*	?	-3.8%	·	?	-22.0%
Cc1cccc(Nc2c([N+](=O)[O-])c(=O)n(C)c3ccccc23)c1	?	-26.4	15.6%	-10.7%	50.1µM*	-9.2%
COc1cc(C(C(=O)NC(C)(C)C)N(Cc2ccccc2)C(=O)c2cnccn2)cc(OC)c1OC (stereo unspecified)	-1.1%	·	-3.5%	-0.8%	-20.2%	17.2%
CCOc1ccc(/C=C/C(=O)Nc2sc3c(c2C(=O)OC)CCCC3)cc1	11.8%	·	·	·	3.5%	44.6%
O=S(=O)(c1ccc(Cl)cc1)c1nnn2c1nc(NCc1cccs1)c1sccc12	0.4%	·	·	·	-32.6%	32.6%
CC(=O)N1CCCc2cc(S(=O)(=O)N3CCN(c4ccccc4F)CC3)ccc21	4.7%	·	·	·	-4.8%	21.6%[57 µM]
Cc1ccc(-c2cc(-c3ccc(Cl)cc3)c(C#N)c(N)n2)o1	56.2µM*	-92.6*	?	-19.4%	79.4µM*	-6.1%
O=C(NCc1ccc(Cl)cc1)c1cnc2sc(N3CCCC3)nn2c1=O	-0.7%	·	·	·	79.4µM*	25.3%
Cn1c(O)c(/C=C2\C=Nc3ccccc32)sc1=Nc1ccc(C(=O)O)cc1	50.1µM*	-65.6*	-7.8%	·	-33.7%	20.6%
COc1cc(OC)c(/C=N/NC(=O)c2ccncc2)c(OC)c1	9.4%	-4.5	·	-1.3%	3.98µM*	16.2%
O=C(CSc1nnc(C2CCCCC2)n1Cc1ccccc1)NCc1ccco1	-8.8%	?	5.2%	-2.2%	28.2µM*	?
O=C(CNC(=O)C1COc2ccccc2O1)N/N=C/c1ccc(O)cc1O (stereo unspecified)	-0.3%	-7.6	28.2µM*	0.0%	-25.5%	31.9%
COc1cc(C2C3=C(COC3=O)Oc3cc4c(cc32)OCO4)cc(OC)c1O (stereo unspecified)	·	0.9	·	·	-18.1%	17.5%
COc1ccc(NC(=O)c2ccc3oc(=O)c(S(=O)(=O)c4ccc(C)cc4)cc3c2)cc1OC	-19.2%	·	·	·	-18.5%	7.2%
CCCCc1cc(-c2n[nH]c(=S)o2)c2ccccc2n1	?	-56.0*	·	·	-25.1%	15.9%
COCCCNCc1cc(C)n(-c2cc(S(=O)(=O)N3CCOCC3)ccc2N2CCCC2)c1C	·	-6.5	·	·	79.4µM*	?
SMILES	BAZ2B inh	PI5P4K alpha inh	KDM4E inh	L3MBTL1 inh	JMJD2A Tudor	HP1b binding inh
Nc1ccc(N=Nc2ccccc2O)c(N)c1	·	-10.4	·	·	35.5µM*	?
COC(=O)c1c(NC(=O)CCCOc2ccc(C)cc2)sc2c1C(C(=O)OC)CC2 (stereo unspecified)	?	·	·	·	-22.9%	?
O=C(CCl)Nc1cc(-c2ccccc2)nn1-c1ccccc1	7.3%	·	-12.4%	·	-26.1%	71.9%
COc1ccc(C(C(=O)Nc2ccc(C(C)C)cc2)N(Cc2ccco2)C(=O)CC2NC(=O)NC2=O)cc1 (stereo unspecified)	39.8µM*	3.2	-4.1%	·	-32.6%	-1.9%
Cc1ccc(F)cc1CNC(=O)C1CCC(=O)N(CC2CCCCC2)C1 (stereo unspecified)	-8.3%	-3.4	·	·	-7.6%	28.8%
O=C(Cc1cccs1)N/N=C/C=C/c1ccco1	44.7µM*	-58.2*	6.4%	?	?	28.2µM*
Cc1cc(C(=O)COC(=O)c2n[nH]c3ccccc23)c(C)n1C	?	-2.5	-6.1%	-6.2%	63.1µM*	-23.6%
CCN(CC)S(=O)(=O)c1ccc(C(=O)NC2=C(C(=O)OC)SCC2)cc1	?	·	-2.1%	-20.3%	39.8µM*	-14.6%
O=[N+]([O-])c1ccc(/C=N\N2CCN(Cc3ccccc3Cl)CC2)cc1	·	9.2	·	·	·	·
O=[N+]([O-])c1ccc2c(c1)-c1ccccc1C2O (stereo unspecified)	·	-69.1*	·	·	·	·
CC(C(=O)NNS(=O)(=O)c1cccc(C(F)(F)F)c1)n1nnc(N2CCOCC2)n1 (stereo unspecified)	-16.4%	-2.5	-1.3%	5.1%	14.1µM*	15.5%
CCOC(=O)c1ccccc1NC(=O)Cn1ncc2c([nH]c3ccccc32)c1=O	-2.9%	·	·	·	3.3%	12.6%
COc1cccc(C2C3=C(N=c4s/c(=C\c5ccc(OCC(=O)O)cc5)c(=O)n42)c2ccccc2CC3)c1 (stereo unspecified)	50.1µM*	?	-5.7%	-1.3%	44.7µM*	-11.0%
C(=N\n1cnnc1)/c1ccc(OCc2ccccc2)cc1	·	·	?	8.2%	-1.9%	43.3%
COc1ccc(NCC(O)COc2ccc(C(C)(C)C)cc2)cc1 (stereo unspecified)	?	12.6	7.8%	-17.9%	?	?
CCCCC[C@@H](C)N1C[C@H](COCc2ccccc2)Oc2cc(N3CC[C@H](O)C3)ccc2S1(=O)=O	·	10.0	·	·	·	·
Cc1cc(/C=N/n2cnnc2)c(C)n1-c1ccc(OCc2ccc(Cl)cc2)cc1	79.4µM*	0.0	?	·	44.7µM*	?
CCOC(=O)C1=CCN(S(=O)(=O)c2ccccc2Br)C1c1ccccc1 (stereo unspecified)	·	5.9	·	·	·	·
CCOC(=O)c1nc[nH]c1C	1.8%	·	-5.1%	·	3.5%	26.9%
COc1ccc(Br)cc1C(=O)Nc1ccc(N2CCN(S(C)(=O)=O)CC2)cc1	2.6%	-2.4	-0.3%	-16.7%	1.9%	9.0%
CCCCNC(=S)N1CCN(C)CC1	39.8µM*	0.3	8.91µM*	1.9%	11.2µM*	44.7µM*
O=C(O)COc1ccccc1/C=N/Nc1ccc(S(=O)(=O)Nc2ccc(Cl)cc2)cc1[N+](=O)[O-]	35.5µM*	-29.3	-10.9%	-28.6%	?	?
